Experimental data from PubChem BioAssay AID743330 (NMMLSC, 2014).
Activity calls are given as the source filed them. No rule for the calls is given here.

Tested on: Cdc42 mutant
Experiment: fluorescent GTP concentration effect on GTPase potency – biochemical, four GTPases, bead flow cytometry, mechanism study, profiling panel (AID 743330)
Conditions: bead-based flow cytometry, fluorescent GTP binding to GTPases

Row | Structure (SMILES) | EC50
1 | CC1(C)Cc2c(sc(NC(=S)NC(=O)c3ccc(F)cc3)c2C(=O)O)CO1 | 54 nM (active)
2 | CCC1(C)Cc2c(sc(NC(=S)NC(=O)c3ccccc3)c2C(=O)O)CO1 (configuration not stated) | 4 nM (active)
